Screens (PubChem)
PLK1 PBD inh – qHTS for Inhibitors of PLK1-PDB (polo-like kinase 1 - polo-box domain): Primary Screen. Serine/threonine-protein kinase PLK1 (Homo sapiens), P53350. Plk1 PBD binding of FITC phosphopeptide, fluorescence polarization. Potency, µM, for inactives: max response, negative = inhibition, usual class: inhibitors. 2.8% of 360,000 active. AID 720504, 2013; further: series mostly up to about 57 µM; on the % scale 0 is the no-effect control and ±100 the full control effect; nearly all actives have a fitted effect of over 65% in size
Sfp inh – qHTS Assay for Inhibitors of Bacillus subtilis Sfp phosphopantetheinyl transferase (PPTase); Biochemical Sfp PPTase activity, qHTS; Potency, µM, without a hit: largest response in the series, negative = inhibition, most hits filed as inhibitors; 3.5% of 310,000 active;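 further: the enzyme is Sfp with the accession as filed and its product quenches rhodamine fluorescence; 0% = enzyme reaction without inhibitor and -100% = no enzyme wells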
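Sfp 15 nM + cpd, 15 min RT; start w/ rhodamine-CoA 5 uM, BHQ-2-YbbR 12.5 uM (final); 50 mM Hepes pH 7.6, 10 mM MgCl2, 0.01% NP-40, 0.01% BSA; read 525/598 nm at 0 and 30 min.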
BAZ2B inh – qHTS Assay for Inhibitors of BAZ2B; Bromodomain adjacent to zinc finger domain protein 2B (Homo sapiens), Q9UIF8; AlphaScreen BAZ2B-H3K14Ac peptide displacement; Potency, µM (highest dose often 114 µM), for the others: at the highest dose activity change, negative = inhibition, usual class: inhibitors; 4.4% of 360,000 active; AID 504333, 2011; further: on the % scale 0 is the no-effect control and ±100 the full control effect; nearly all actives have a fitted effect of over 60% in size
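Inhibition is scored as reduced AlphaScreen emission. The BAZ2B/b-H3(5-23)K14Ac complex (50 nM each) in PBS pH 7.4, 0.01% Tween-20 meets compound (up to 110 uM) for 30 min at RT before bead addition.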
G9a block – qHTS Assay for Inhibitors of Histone Lysine Methyltransferase G9a | AID 504332, 2011 | 8.8% of 350,000 active | Potency, µM (highest dose often 102 µM), inactives show at the highest dose activity, negative = inhibition, actives largely listed as inhibitors | Histone-lysine N-methyltransferase EHMT2 (Homo sapiens), Q96KQ7 | G9a H3K9 monomethylation, AlphaScreen, 2 h; further: on the % scale 0 is the no-effect control and ±100 the full control effect; nearly all actives have a fitted effect of over 75% in size
Target sequence (Q96KQ7 913-1193 limits assumed): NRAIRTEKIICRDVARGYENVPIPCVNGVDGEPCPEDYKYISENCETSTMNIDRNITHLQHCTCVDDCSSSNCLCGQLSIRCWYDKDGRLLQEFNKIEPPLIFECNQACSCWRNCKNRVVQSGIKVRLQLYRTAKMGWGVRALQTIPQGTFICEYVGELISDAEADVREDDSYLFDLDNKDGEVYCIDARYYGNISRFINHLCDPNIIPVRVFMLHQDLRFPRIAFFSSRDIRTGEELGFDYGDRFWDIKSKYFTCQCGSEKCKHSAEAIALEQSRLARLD
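Readings reflect AlphaScreen signal from monomethyl-H3K9 antibody detection. HMT at 20 nM; substrate b-H3K9 500 nM; cofactor SAM 20 uM; 2 h RT reaction; compounds tested as titrations in qHTS with 15 min preincubation.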
JMJD2A Tudor – qHTS Assay for Inhibitors of JMJD2A-Tudor Domain; AlphaScreen JMJD2A-Tudor / H3K4me3 peptide binding; Potency, µM (doses to about 114 µM), without a hit: at the top dose activity change, negative = inhibition, hits mostly inhibitors; AID 504339, 2011; 4.4% of 390,000 active; further: on the % scale 0 is the no-effect control and ±100 the full control effect; nearly all actives have a fitted effect of over 50% in size
HP1b binding inh – HTS for Inhibitors of HP1-beta Chromodomain Interactions with Methylated Histone Tails; Chromobox protein homolog 1 (Homo sapiens), P83916; AlphaScreen HP1-beta / biotin-H3K9me3 peptide binding; Potency, µM (top dose mostly 114 µM), without a hit: top-dose activity change, negative = inhibition, hits mostly inhibitors; 0.56% of 390,000 active; AID 540317, 2011; further: nearly all actives have a fitted effect of over 70% in size
Target sequence (P83916 whole entry, looked up): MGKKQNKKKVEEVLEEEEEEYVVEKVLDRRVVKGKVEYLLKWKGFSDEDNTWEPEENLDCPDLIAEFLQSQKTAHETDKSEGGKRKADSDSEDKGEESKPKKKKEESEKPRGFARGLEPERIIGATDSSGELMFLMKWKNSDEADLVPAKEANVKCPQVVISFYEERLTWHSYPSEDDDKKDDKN
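Compound inhibition of the preformed complex between 50 nM HP1-beta and 50 nM biotinylated H3K9me3 peptide was read by AlphaScreen. Buffer was PBS pH 7.4 with 0.01% Tween-20. Incubations ran 30 min at room temperature, with 10 ug/mL donor/acceptor beads.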
* = called active by the depositor; ? = inconclusive; / = no result given; [ ] = another dose, or the depositor's remark. An excerpt weighted towards active compounds, which were near 12% of everything screened. The call rests on the fitted dose curve; in most records, active means well fitted curve in the direction sought with a large enough effect; inconclusive means small, poorly fitted or top-dose-only effect, or another doubt; inactive means no such curve, though single readings can be large; an effect the other way counts as inactive or inconclusive. Potency means the concentration at half of the fitted maximal effect.

SMILES | PLK1 PBD inh | Sfp inh | BAZ2B inh | G9a block | JMJD2A Tudor | HP1b binding inh
COc1ccc(C2N(c3ccc(Cl)cc3)N=C(C(C)=O)N(C)N2C(C)=O)cc1 (stereo unspecified) | -8% | -4% | ? | 28µM* | ? | -11%
Cc1ccc(C2c3sc(=O)[nH]c3SC3C(=O)NC(=O)C32)cc1 (stereo unspecified) | -21% | -3% | -4% | 0%[59 µM] | ? | 10%
COc1ccc(C(C(=O)NC(C)C)N(C(=O)CCC(=O)Nc2nccs2)c2ccccc2F)cc1 (stereo unspecified) | 13µM* | 11% | -8% | -2% | ? | ?
O=c1c2c(-c3cccs3)csc2ncn1-c1ccccc1 | -7% | -3% | 5% | 9%[59 µM] | -17% | 32%
NC(=O)c1sc2nc3c(cc2c1N)CCC3 | -6% | 0% | -13% | -46% | 2% | 45%
CCOC(=O)c1c(-c2ccc(C)cc2)csc1NC(=O)c1cc2ccccc2oc1=O | 6% | ? | 40µM* | 3%[0.501 µM] | -5% | 15%
CCCC[C@@H]1C=C(C(=O)O)[C@H](c2ccc(Cl)cc2)N1S(=O)(=O)c1ccc(C)cc1 | ? | / | / | / | -17% | 16%
CCn1c(-c2csc(-c3ccc(Cl)cc3)n2)n[nH]c1=S | -9% | 9% | 6% | ? | -3% | 50%
Cc1csc2nc(COc3ccc(NC(=O)c4ccccc4F)cc3)cc(=O)n12 | / | / | -24% | ? | -35% | 42%
COc1ccc2oc(C(=O)NC(C)c3ccccn3)c(C)c2c1 (stereo unspecified) | -1% | / | / | / | -6% | 20%
COc1cc(OC)cc(C(=O)Nc2nnc3n2CCS3)c1 | / | / | ? | ? | -34% | 12%[57 µM]
O=C(NCc1ccccn1)c1ccc(-c2ccccc2)cc1 | -4% | -1% | 0% | 1% | 10% | 46%
C=C(c1ccccc1)c1ccc(N(C)C)cc1 | -12% | -11% | ? | 17%[2.33 µM] | 45µM* | ?
C/C=C/c1ccc(OCCCCN2CCN(CC)CC2)c(OC)c1 | -11% | ? | 25µM* | / | 20µM* | ?
COc1ccc(-c2ccc(C)cc2)cc1C1C2C=CCC(C)C2C(=O)N1Cc1ccccc1 (stereo unspecified) | / | -4% | / | / | -17% | 26%
Cc1ccc(NC(=O)CC2SC(=NC3CCCCC3)NC2=O)cc1 (stereo unspecified) | -15% | -2% | -2% | 89µM* | -12%[57.1 µM] | 42%
Cc1cc(NC(=O)C(C)SCC(=O)N(C)CC(=O)Nc2ccc(F)cc2)no1 (stereo unspecified) | -1% | / | -1% | 10%[0.501 µM] | -4% | 23%
COc1ccc(S(N)(=O)=O)cc1C(=O)OCC1CCCCC1 | 5% | 12% | -20% | 12% | 4% | 31%
COC(=O)c1cn(C(=O)c2cc(C)cc(C)c2)c2ccccc12 | 21µM* | 10% | 9% | -1%[12.7 µM] | 1%[11.4 µM] | 5%
Cc1c(C(=O)N2CCN(S(=O)(=O)c3cc(F)ccc3F)CC2)oc2ccccc12 | -4% | / | 79µM* | ? | -21% | 10%
COc1ccc(-c2cn3cc(Cl)ccc3n2)cc1OC | -13% | -11% | ? | 79µM* | -4% | 6%
O=C(NCc1ccccn1)c1ccc(=O)oc1 | 1% | 89µM* | 6.3µM* | 3.2µM* | 8.9µM* | 18%
Cn1cccc1Cc1nnc(SCC(=O)NCc2ccccc2Cl)n1-c1ccc(F)cc1 | -9% | 4% | ? | 79µM* | -35% | -3%
CCOc1cc2sc(N3CCC(C(=O)Nc4ccccc4C(=O)OC)CC3)nc2cc1Br | / | / | -9% | -4%[59 µM] | -11% | 15%
CC1=C(C)C(=O)C(C(CCCCCC(=O)O)c2ccccc2)=C(C)C1=O (stereo unspecified) | / | 2% | / | -23%[12.7 µM] | / | /
SMILES | PLK1 PBD inh | Sfp inh | BAZ2B inh | G9a block | JMJD2A Tudor | HP1b binding inh
CC(O)(c1ccncc1)c1nc(-c2cccc(C(F)(F)F)c2)cs1 (stereo unspecified) | 5% | / | / | / | / | /
COc1ccc(NC(=O)NC(C)c2ccccc2)cc1 (stereo unspecified) | -1% | 21% | -11% | 16% | -14% | 18%
COc1ccccc1-c1nnc(SC(C)C(=O)Nc2ccc(C(N)=O)cc2)o1 (stereo unspecified) | 0% | / | 7% | 8%[0.501 µM] | -6% | 35%
O=C(CN1C(=O)c2ccc([N+](=O)[O-])cc2C1=O)NCc1ccco1 | -11% | 7% | -22% | -46% | 10%[57.1 µM] | 32%
CC1(C)CC(=O)c2cc(-c3nc(-c4ccc(F)cc4)cs3)c(=O)[nH]c2C1 | / | / | 71µM* | 1.3µM* | ? | 34%
OB(O)c1ccc(Cl)s1 | / | 31% | / | / | -3% | 26%
COc1ccc2c(c1OC)C(=O)N1c3ccccc3N=C(c3ccc([N+](=O)[O-])cc3)CC21 (stereo unspecified) | 0% | 20µM* | 8% | ? | ? | -7%
Cc1cccc(NC(=O)CSc2nnc(-c3ccco3)c(-c3ccco3)n2)c1 | 27µM* | 7.9µM* | 50µM* | 8.9µM* | 40µM* | ?
CC1CCCC/C1=N\NC(=S)NCCc1ccccc1 (stereo unspecified) | -10% | 12% | ? | ? | ? | -3%
Cc1ccc(C2C3=C(CC(C)(C)CC3=O)Nc3[nH]c(=S)[nH]c(=O)c32)cc1 (stereo unspecified) | -22% | 14µM* | ? | ? | 89µM* | 29%
CCC1CCCCN1c1nc(-c2ccncc2)nc2ccccc12 (stereo unspecified) | -6% | -17% | 2% | 14% | -8% | 39%
Cc1ccc(NC(=O)c2cc(N3C(=O)C=CC3=O)ccc2N2CCOCC2)cc1Cl | 4.7µM* | 4µM* | 50µM* | 1.6µM* | 20µM* | ?
